Only a selection was taken, and hits are over-represented in it overall.
Menin-MLL FL inh: menin-MLL binding inhibition, fluorescein peptide. FP activity change, % at 61.4 µM. Fluorescence polarization, fluorescein-MLL peptide displacement from menin. AID 1766. 290,000 tested, under 10 active; active = well fitted curve in the direction sought with a large enough effect in the polarisation, not every such curve was filed as active; inconclusive = small, poorly fitted or top-dose-only effect, or effect the other way, or a change in a side signal; inactive = no such curve, though single readings can be large or run the other way; the % refers to the polarisation
CXXC DNA block: blocks binding of human MLL CXXC domain to DNA | Q03164 | MLL-CXXC / FITC-HOXA9 DNA fluorescence polarization | Potency, µM (series often up to 115 µM), usual class: inhibitors | 290,000 compounds, 0.037% hits | AID 2662; active = well fitted inhibition curve with a large enough effect in the polarisation, with a control signal flat, not every such curve was filed as active; inconclusive = small, poorly fitted or top-dose-only effect, or effect the other way, or a change in a side signal; inactive = no such curve, though single readings can be large or run the other way; the % refers to the polarisation
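Purified MLL-CXXC (added from a 7 uM solution) was preincubated 5 min at ambient with pinned compounds in 50 mM Tris-HCl pH 7.5, 50 mM NaCl, 1 mM DTT, 0.05% BSA. Fluorescein-labeled HOX-A9 DNA (50 nM solution) followed, 30 min, then polarization read.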
Menin-MLL TR inh: menin-MLL binding inhibition, Texas Red mutant peptide | O00255 | Menin + Texas Red MLL mutant peptide, fluorescence polarization | Potency, µM (series often up to 61.6 µM), hits mostly inhibitors | 270,000 compounds, 0.23% hits; active = well fitted inhibition curve with a large enough effect in the polarisation, with a control signal flat, not every such curve was filed as active; inconclusive = small, poorly fitted or top-dose-only effect, or effect the other way, or a change in a side signal; inactive = no such curve, though single readings can be large or run the other way; the % refers to the polarisation
MLL CXXC Fl: inhibitors of human MLL CXXC domain-DNA interaction; shares compounds with CXXC DNA block; MLL CXXC-DNA binding, fluorescein FP; Potency, µM (series often up to 345 µM), most hits filed as inhibitors; 200 compounds, 70% hits; AID 624160; also: nearly all actives have a fitted effect of over 80% in size
MLL CXXC TxRed: MLL CXXC-DNA interaction inhibition, Texas Red FP | shares compounds with CXXC DNA block | MLL CXXC-DNA binding, Texas Red fluorescence polarization | Potency, µM (top dose mostly 345 µM), usual class: inhibitors | 200 compounds, 40% hits | AID 624161; also: nearly all actives have a fitted effect of over 75% in size
MLL CXXC TRF: inhibitors of human MLL CXXC domain-DNA interaction, HTRF format. Potency, µM (highest dose often 172 µM), usual class: inhibitors. AID 624162. shares compounds with CXXC DNA block. MLL CXXC-DNA binding, HTRF, biochemical. 210 compounds, 30% hits; also: nearly all actives have a fitted effect of over 80% in size
Of the large screens only hits and unclear results are named; the others gave an inactive call (follow-up assays come after a bar, where shown). Unless noted, calls follow the shape of the dose curve; as a rule, active = well fitted inhibition curve with a large enough effect; inconclusive = small, poorly fitted or top-dose-only effect; inactive = no such curve, though single readings can be large or run the other way.

COC(=O)Cn1cc(/C=C2\C(=O)NC(=O)N(c3ccc(OC)cc3)C2=O)c2ccccc21	Menin-MLL FL inh inconclusive, CXXC DNA block inconclusive
CC(=O)O[C@H]1C[C@H]2CC[C@@H]3[C@H]4C[C@@H]([N+]5(C)CCCCC5)[C@@H](OC(C)=O)[C@]4(C)CC[C@@H]3[C@@]2(C)C[C@@H]1[N+]1(C)CCCCC1	Menin-MLL FL inh inconclusive (no result: CXXC DNA block)
NC(Cc1ccc(Oc2cc(I)c(O)c(I)c2)c(I)c1)C(=O)O (stereo not given)	Menin-MLL TR inh inconclusive
O=C1NC(=O)N(c2ccc3c(c2)OCO3)C(=O)/C1=C\c1ccc(-c2ccccc2C(=O)O)o1	CXXC DNA block 14µM (no result: Menin-MLL TR inh) | MLL CXXC Fl 14µM | MLL CXXC TxRed 45µM | MLL CXXC TRF 19µM
O=C(O)Cn1cc(/C=C2\C(=O)NC(=O)N(c3ccc(F)cc3)C2=O)c2ccccc21	Menin-MLL FL inh inconclusive, CXXC DNA block inconclusive | MLL CXXC Fl inconclusive | MLL CXXC TxRed 89µM | MLL CXXC TRF inconclusive
CC(C)CCCC(C)C1CCC2C3CC(O)[C@@]4(O)CC(O)CC[C@@]4(C)C3CC[C@@]12C (stereo not given in full)	Menin-MLL TR inh inconclusive (no result: CXXC DNA block)
O=C(O)c1ccccc1-c1c2cc(Br)c(=O)cc-2oc2[c]([Hg])c(O)c(Br)cc12	Menin-MLL FL inh inconclusive, CXXC DNA block inconclusive, Menin-MLL TR inh inconclusive | MLL CXXC Fl 0.76µM | MLL CXXC TxRed inactive | MLL CXXC TRF 23µM
CN1C[C@@H](CO)C=C2c3cccc4[nH]cc(c34)CC21 (stereo not given in full)	Menin-MLL FL inh inconclusive (no result: CXXC DNA block)
CC1=C(O)C(=O)C=C2C1=CC=C1[C@]2(C)CC[C@@]2(C)C3C[C@](C)(C(=O)O)CC[C@@]3(C)CC[C@@]12C (stereo not given in full)	none (no result: CXXC DNA block)
CCC(CO)NC(=O)[C@@H]1C=C2c3cccc4[nH]cc(c34)C[C@H]2N(C)C1 (stereo not given in full)	Menin-MLL FL inh inconclusive, CXXC DNA block 35µM | MLL CXXC Fl 159µM | MLL CXXC TxRed inconclusive | MLL CXXC TRF inactive
Cc1cc(I)ccc1Nc1c(C(=O)NOCC2CC2)cc(F)c(F)c1F	Menin-MLL TR inh inconclusive (no result: CXXC DNA block)
